Test results reported in article PMC10163288.
The list is a sample of the results. The hit rate among all sequences tested is not known here.

B1: il2ra_site1_3nfp_sap_13_mot_HHH_b1_04931_000000291_0001_38_56_H_._HHH_b2_07276_0001_0000200010_0000001_0_0001 (protein)
chain: SSSSSDYEELERLFREIFELAKKGDHEEARRLIEELEELAHEANNEFMEQAVKQLKKTVNSSSSS
B2: il2ra_site2_3nfp_normal_mot_HHH_b2_00232_000000252_0001_23_39_H_._HHH_b2_01857_0001_0000200024_0000001_0_1_af2pred_0001_af2pred (protein)
chain: SSSSSDEEEEKVEELLEEAEHIEDEEELEDILALAFLIAFEAEDPELLRLVREVSAELLQSSSSS
B3: il2ra_site2_2erj_sap_21_mot_39ed66e5fba071e4f274ea7f2cf018e6_0001_000000286_0001_17_31_H_._HHH_b1_00857_0001_0000200006_0000001_0_0001_af2pred_0001_af2pred (protein)
chain: SSSSEEREKAKELAARALQLRERGNPEEAEELLREAEEIAREGGDEELLQLIQAALRLIELSSSS
B4: il2ra_site1_3nfp_normal_mot_HHH_b1_02721_af2_000000134_0001_39_56_H_._HHH_b2_00677_af2_0001_0000100009_0000001_0 (protein)
chain: SSSSSDTEEAFQLDRELLEALRKGDEELIEELLRELEELAKELNDELAERLVEQFKELLKSSSSS
B5: il2ra_site2_2erj_sap_26_mot_HHH_b2_08005_af2_000000017_0001_39_52_H_._5f42aca8a0c299d7b7d7982f3e471efe_0001_0001_0000400050_0000001_0_0001 (protein)
chain: SSSSDLEEEVERIEKEAEELYKNGNPEEALRLLSELFDELYQLGDHELAARVIKLVAELARSSSS
B6: il2ra_site1_1z92_normal_mot_HHH_b1_04329_000000069_0001_1_19_H_._HHH_b2_03912_0001_0000100007_0000001_0_af2pred_0001_af2pred_1 (protein)
chain: SSSSIELIRFADEVVLRLAEEYKLSDEDAQYLAEVAIELIRRGYSEEEIEEILQEEAEKLSSSSS
B7: il2ra_site2_2erj_sap_19_mot_HHH_b2_00505_000000221_0001_1_17_H_._HHH_b1_08169_0001_0000200013_0000001_1_0001 (protein)
chain: SSSSSEWLHRSYKLANELMHLLARGDEEEFERLVEEIEKFAEERDNKVLKEIVESLHRLFNSSSS
B8: il2ra_site1_2b5i_normal_mot_HHH_b2_04910_000000118_0001_1_19_H_._HHH_b1_07294_af2_0001_0000100005_0000001_0_af2pred_dldesign_0_af2pred (protein)
chain: SSSSSSKEALELFLKANEAYQAGNYEEAKKLLEEALEKAKAAGMTALVKMIESALESLSSSSSSS
B9: il2ra_site1_3nfp_sap_20_mot_HHH_b2_00213_000000088_0001_1_18_H_._HEEHE_0331_af2_0001_0000400039_0000001_0_0001_af2pred_dldesign_0_af2pred (protein)
chain: SSSSSLRKELERLLKKAYETGKKNDKEKLKKLLEEALKLAKENKAKLSVKFLERALKQLKSSSSS
B10: il2ra_site1_1z92_normal_mot_HHH_b1_04604_af2_000000029_0001_42_56_H_._HHH_b2_07020_af2_0001_0000300012_0000001_0 (protein)
chain: SSSSSSDVIELALRLARALRRGDEEEVQELLEELKRYAEERDNRAAREIAERIEKHLGSSSSSSS
B11: il2ra_site1_1z92_sap_15_mot_e1ae4cb039f7b6770b9307eb87230ce5_0001_000000230_0001_37_51_H_._22eb9e4dad251339c268dc73c902281b_0001_0001_0000100004_0000001_0_0001_ … (protein)
chain: SSSSSSERDARIVVELAVRAAGLSEEQQEELERLAKELLEEGYSFEEIARILDKLALELGSSSSS
B12: il2ra_site2_2erj_sap_13_mot_HHH_b2_06689_af2_000000039_0001_18_34_H_._HHH_b1_05500_af2_0001_0000100002_0000001_0_0001 (protein)
chain: SSSSSEELHRLYELAVELLRAVAEGDEELVREILEEVEELAERADSENVKELIENLHRLFNSSSS
B13: il2ra_site1_2b5i_normal_mot_HHH_b1_02271_000000068_0001_1_16_H_._HHH_b2_05772_0001_0000400026_0000001_0_af2pred_dldesign_0_af2pred (protein)
chain: SSSSSPELKRLVEEALRRAEAAKAAGRVREALEILNAAHKKADEADDEELSDELEAKAKELSSSS
B14: il2ra_site1_1z92_sap_10_mot_d8cfa582855fb05d91e09f57594ab115_0001_1_000000067_0001_37_51_H_._HEEHE_2450_0001_0000100007_0000001_0_0001 (protein)
chain: SSSSSEAERAFELIREIDEVIREGDEEEAKRLLEELRRLAEERNSPTMKRLLELLEEALEGSSSS
B15: il2ra_site2_2erj_normal_mot_6bd1339e93f6fdda22195c76da45ec5d_0001_000000136_0001_37_51_H_._ems_3hC_696_0001_0000700021_0000001_0_af2pred_0001_af2pred (protein)
chain: LEEDILRAFRIAVELLEKFRDDPEIERLVLEASLELTEAIEENDEEKIERVIEKIEEIKEEADSS
B16: il2ra_site2_3nfp_sap_19_mot_HHH_b1_03376_000000004_0001_41_55_H_._88162e6262ef81793ed720f4f561f318_0001_0001_0000800035_0000001_0_0001_af2pred_0001_1_af2pred_sw … (protein)
chain: SSDEEQEESEELKELIREALEKNDDEKLRKLIKEAASFALQLNDEELLEFASEARALLAKLRLSS
B17: il2ra_site1_1z92_normal_mot_922575b2e9738a49cb663a995786872c_0001_af2_000000234_0001_18_32_H_._09c2afe89fb4cbada1505b3a46965288_0001_af2_0001_0000100006_0000001 … (protein)
chain: GPEQELEELEEELGDPREAIRLLLEELEEESGDPELARQFLKIEIKRLFNVPPEEAERLLREAEK
B18: il2ra_site1_3nfp_normal_mot_HHH_b1_04931_000000291_0001_38_56_H_._5fa2c1a30f04debedfe40931e4d0b367_0001_af2_0001_0000700055_0000001_0 (protein)
chain: DVRFLLEAARFAGDELVVEVAEKLEELREEDPDDQEVKELVQKLLQLLAKDPEEAKKLAEELKRR
B19: il2ra_site1_3nfp_normal_mot_ems_3hC_3_0002_000000237_0001_23_41_H_._971380201c9414114138cf1fdc40c0f4_0001_1_0001_0000300014_0000001_0_af2pred_0001_af2pred (protein)
chain: SLAEELVEEIEEKGLPPEEIEKLIREILKRIGDPEEAREFFEELMRLAAKNRNEELLEAIKLVLR
B20: il2ra_site1_3nfp_sap_10_mot_HHH_b2_00770_af2_000000063_0001_1_19_H_._HHH_b2_07788_0001_0000400012_0000001_0_0001 (protein)
chain: NEEARRLAEAIARGDPRVEELIEELVEELKRKGDPDLRHALKALARMARSFGNPELAEELERLLK
B21: il2ra_site1_1z92_normal_mot_HHH_b1_07828_af2_000000107_0001_18_34_H_._HHH_b1_02447_af2_0001_0000300012_0000001_0 (protein)
chain: SSSSDLEEAIEILLQAIRRAIEAGNEKAAERFIEFAKEQIEDSGDPELERILRELEELLRSSSSS
B22: il2ra_site1_2b5i_normal_mot_HHH_b1_02271_000000068_0001_1_16_H_._HHH_b1_08003_0001_0000900024_0000001_0_af2pred_dldesign_0_af2pred (protein)
chain: SSSSSDKKAEVERLIEEAERLYKAGKRREALEKLNEAKKLADAADDEELEDKIEELAKKISSSSS
B23: il2ra_site1_3nfp_sap_13_mot_0eddeacbb14b769e73e254714f31e2f9_0001_af2_000000052_0001_37_51_H_._3685a7fc0315cffcf770f862f50b42b9_0001_1_0001_0000400028_0000001_0 … (protein)
chain: SDLEEEVRELIELIKEFAEERNSPVAKLYAELLEEAARRAEERNDERSLRYVLRSARLALRSGSS
B24: il2ra_site1_1z92_sap_18_mot_HHH_b1_00368_000000203_0001_23_39_H_._d7cfadeb27be910639eb6e95e3396c32_0001_af2_0001_0000300014_0000001_0_0001 (protein)
chain: SSSSDEELEERVKQFAEELVKELGLDEHAREALEKDAEAAVRLGFSERSIKLALERAARRASSSS

These binders were tested against il2ra, P01589 (assay: yeast display titration).
Chain of il2ra, P01589 (P01589 whole entry): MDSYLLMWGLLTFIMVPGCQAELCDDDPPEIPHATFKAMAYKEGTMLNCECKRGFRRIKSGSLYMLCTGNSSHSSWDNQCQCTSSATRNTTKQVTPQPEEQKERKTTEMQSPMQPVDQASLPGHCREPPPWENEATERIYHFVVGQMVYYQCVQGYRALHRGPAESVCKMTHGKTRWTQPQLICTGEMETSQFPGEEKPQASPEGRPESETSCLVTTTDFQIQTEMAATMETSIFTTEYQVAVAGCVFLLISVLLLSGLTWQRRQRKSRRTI

Apparent Kd, inactive:
B1 no binding seen
B2 no binding seen
B3 no binding seen
B4 > 802 nM
B5 no binding seen
B6 no binding seen
B7 no binding seen
B8 no binding seen
B9 > 1470 nM
B10 no binding seen
B11 no binding seen
B12 no binding seen
B13 no binding seen
B14 no binding seen
B15 no binding seen
B16 no binding seen
B17 no binding seen
B18 no binding seen
B19 no binding seen
B20 no binding seen
B21 no binding seen
B22 no binding seen
B23 no binding seen
B24 no binding seen
